Reference: PubChem BioAssay (NCATS)
Where “and” joins values, the source holds several entries; their conditions need not be identical. Equal values may be shown once. Inconclusive results are not listed. Entries that show only a call come without a potency. Calls of active or inactive are those of the source. Unless noted, calls come from the whole dose curve; as a rule, active = well fitted curve in the direction sought with a large enough effect; inconclusive = small, poorly fitted or top-dose-only effect, or another doubt; inactive = no such curve, though single readings can be large; an effect the other way counts as inactive or inconclusive.

What was measured:
[1] = target: Nuclear receptor ROR-gamma (Homo sapiens) (UniProt P51449); experiment: qHTS assay for small molecule antagonists of the retinoid-related orphan receptor gamma (ROR-gamma) signaling pathway (AID 651802);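 note: CHO cells with doxycycline-induced ROR-gamma expression; luciferase reporter luminescence driven by ROR response element; nearly all actives have a fitted effect of over 60% in size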
Nuclear receptor ROR-gamma (Homo sapiens), sequence (P51449 whole entry, looked up): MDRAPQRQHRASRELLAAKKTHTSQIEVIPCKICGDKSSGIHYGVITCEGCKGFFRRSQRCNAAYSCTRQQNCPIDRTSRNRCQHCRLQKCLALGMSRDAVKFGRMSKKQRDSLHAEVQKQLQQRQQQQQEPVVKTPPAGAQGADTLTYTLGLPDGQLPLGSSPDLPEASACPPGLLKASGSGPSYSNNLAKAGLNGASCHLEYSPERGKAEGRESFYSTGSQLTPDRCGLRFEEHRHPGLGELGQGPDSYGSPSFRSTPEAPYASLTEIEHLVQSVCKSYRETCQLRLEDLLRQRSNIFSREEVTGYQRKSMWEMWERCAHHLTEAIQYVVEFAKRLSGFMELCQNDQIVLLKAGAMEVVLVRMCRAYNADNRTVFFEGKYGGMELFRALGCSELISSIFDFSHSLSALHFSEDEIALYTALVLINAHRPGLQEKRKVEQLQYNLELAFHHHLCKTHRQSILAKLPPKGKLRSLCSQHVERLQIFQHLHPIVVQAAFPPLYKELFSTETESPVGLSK
Procedure, shortened: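 Luciferase read-out: ONE-Glo luminescence after 30 min at room temperature, following 16hr doxycycline induction at 37C, 5% CO2 of CHO cells with TET-inducible ROR and RORE-LUC reporter; decreased luminescence = reduced reporter activity.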

[2] = target: Arylsulfatase A (Homo sapiens) (UniProt P15289); experiment: qHTS screen for enhancers of Arylsulfatase A (ASA1): LOPAC Validation Assay (AID 720538)
Arylsulfatase A (Homo sapiens), sequence (P15289 whole entry, looked up): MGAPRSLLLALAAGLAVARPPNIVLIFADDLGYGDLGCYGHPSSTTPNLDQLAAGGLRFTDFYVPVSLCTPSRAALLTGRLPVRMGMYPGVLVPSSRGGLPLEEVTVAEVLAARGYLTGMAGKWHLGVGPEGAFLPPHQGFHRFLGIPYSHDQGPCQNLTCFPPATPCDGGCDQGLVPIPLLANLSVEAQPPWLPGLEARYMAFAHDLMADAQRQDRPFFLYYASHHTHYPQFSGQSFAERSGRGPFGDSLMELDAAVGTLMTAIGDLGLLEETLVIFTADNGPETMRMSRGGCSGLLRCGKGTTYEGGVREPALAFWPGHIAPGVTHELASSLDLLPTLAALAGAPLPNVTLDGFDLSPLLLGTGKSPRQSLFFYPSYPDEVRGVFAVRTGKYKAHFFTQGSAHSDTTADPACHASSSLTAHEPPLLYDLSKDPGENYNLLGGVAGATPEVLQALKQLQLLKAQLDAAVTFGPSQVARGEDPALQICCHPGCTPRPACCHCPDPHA
Procedure, shortened: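 Read-out: fluorescence at Ex=525/Em=598 nm after 1N NaOH final stop. Patient fibroblasts carrying ASA-I179S had 48h compound exposure, then 14h room-temperature pNCS hydrolysis (0.5mM final) in lysis buffer. Signal increase = enhanced activity.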

[3] = qHTS for compounds that reverse cellular toxicity of Amyloid beta (A-beta) peptide in yeast: LOPAC Validation Assay (AID 720559)
Procedure, shortened: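 OD600 growth readout after 48 hr at 30 C; A-beta-toxic yeast plus pinned compounds in medium. Normalization: DMSO = negative, equimolar FeCl3 + clioquinol = positive.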

[4] = qHTS for Activators of Parkin Expression: LOPAC Validation Assay (NLuc Reporter) (AID 720572)
Procedure, shortened: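 NLuc signal, read 10 min after reagent and following a prior FLuc read, is normalized to DMSO (0) and positive controls (100%). Cells: neuronal Parkin-promoter coincidence reporter line; compounds tested 7-point, 24 h, 37 C, 5% CO2.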

[5] = qHTS for Activators of Parkin Expression: LOPAC Validation Assay (FLuc Reporter) (AID 720573)
Procedure, shortened: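 FLuc luminescence read-out from a neuronal line expressing a Parkin-promoter-driven coincidence reporter. Cells treated 24 h at 37 C, 5% CO2 with compounds at 7 concentrations; signal increase normalized to DMSO and positive control.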

[6] = qHTS assay for small molecule agonists of the antioxidant response element (ARE) signaling pathway measured by Nrf2-dependant transcriptional activity (AID 720636; active = well fitted curve in the direction sought with a large enough effect in the repeat runs; an effect the other way counts as inactive or inconclusive;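 note: HepG2 cells with an ARE-driven luciferase reporter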)
Procedure, shortened: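 Reporter gene assay, HepG2 ARE-luc: 16 hr compound, 37 C, 5% CO2; read-out luciferase luminescence.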

[7] = qHTS assay for small molecule antagonists of the retinoid-related orphan receptor gamma (ROR-gamma) signaling pathway - cell viability counter screen (AID 720652; active = well fitted curve in the direction sought with a large enough effect in the repeat runs; an effect the other way counts as inactive or inconclusive;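 note: CHO reporter cells with doxycycline-induced ROR-gamma expression; compound exposure lasted 16 hr before ATP read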)
Procedure, shortened: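 CHO RORE-LUC/TET-ROR line, 1,000 cells/well, 37 C 5% CO2 5 hr; cpd or DMSO + doxycycline induction, 16 hr. CellTiter-Glo, 30 min RT, luminescence = ATP content.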

[8] = qHTS assay for small molecule agonists of the antioxidant response element (ARE) signaling pathway measured by Nrf2-dependant transcriptional activity - cell viability counter screen (AID 720653; active = well fitted curve in the direction sought with a large enough effect in the repeat runs; an effect the other way counts as inactive or inconclusive); settings: ARE-bla HepG2 viability, CellTiter-Glo ATP luminescence, 16 h; max response: stronger effect = lower value
Procedure, shortened: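 ARE-bla HepG2 cells treated with compounds for 16 h at 37C; this counter screen measures viability as intracellular ATP by CellTiter-Glo luminescence after 30 min at room temperature.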

[9] = target: T1, Hexokinase-4 (Homo sapiens) + Glucokinase regulatory protein (Homo sapiens) (UniProt P35557+Q14397); experiment: qHTS assay for inhibitors of recombinant human GCK-GKRP interaction: Diaphorase-coupled assay (AID 743205)
T1 sequence (P35557 whole entry, looked up): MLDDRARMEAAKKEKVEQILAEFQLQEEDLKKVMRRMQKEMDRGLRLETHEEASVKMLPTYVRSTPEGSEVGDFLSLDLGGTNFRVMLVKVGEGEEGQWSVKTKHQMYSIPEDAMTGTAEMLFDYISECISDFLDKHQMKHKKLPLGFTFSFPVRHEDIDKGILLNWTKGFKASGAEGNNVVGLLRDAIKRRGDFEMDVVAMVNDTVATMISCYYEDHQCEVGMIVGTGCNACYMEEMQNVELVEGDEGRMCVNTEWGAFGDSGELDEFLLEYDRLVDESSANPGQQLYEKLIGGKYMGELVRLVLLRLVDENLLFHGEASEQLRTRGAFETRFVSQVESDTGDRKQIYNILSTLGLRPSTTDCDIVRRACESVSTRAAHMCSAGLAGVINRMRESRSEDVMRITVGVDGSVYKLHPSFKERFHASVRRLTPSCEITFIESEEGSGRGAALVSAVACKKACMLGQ
T1 sequence (Q14397 whole entry, looked up): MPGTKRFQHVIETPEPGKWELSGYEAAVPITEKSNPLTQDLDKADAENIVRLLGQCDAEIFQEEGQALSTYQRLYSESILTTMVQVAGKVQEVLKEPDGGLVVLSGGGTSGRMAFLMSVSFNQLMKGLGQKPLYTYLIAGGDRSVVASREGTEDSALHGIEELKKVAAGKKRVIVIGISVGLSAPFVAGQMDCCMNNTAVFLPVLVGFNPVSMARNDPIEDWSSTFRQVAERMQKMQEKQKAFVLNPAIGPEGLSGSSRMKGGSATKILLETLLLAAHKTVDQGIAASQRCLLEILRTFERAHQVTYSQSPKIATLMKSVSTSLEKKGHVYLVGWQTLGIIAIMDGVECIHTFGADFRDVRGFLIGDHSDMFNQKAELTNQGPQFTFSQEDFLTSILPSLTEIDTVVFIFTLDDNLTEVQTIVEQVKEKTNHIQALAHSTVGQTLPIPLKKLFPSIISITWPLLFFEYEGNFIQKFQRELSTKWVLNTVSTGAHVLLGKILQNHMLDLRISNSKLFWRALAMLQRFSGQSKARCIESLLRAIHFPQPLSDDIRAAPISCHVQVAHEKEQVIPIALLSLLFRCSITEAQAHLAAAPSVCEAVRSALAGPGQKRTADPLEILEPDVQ
Procedure, shortened: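 Resorufin fluorescence (525/590 nm), read each minute over 30 min, reports GCK activity coupled via G6PDH and diaphorase. Reaction: 10 nM GST-GCK, 10 nM FLAG-GKRP, 5 mM glucose, 0.4 mM ATP, 0.15 mM NADP+, 0.1 mM resazurin.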

[10] = target: T1, Hexokinase-4 (Homo sapiens) + Glucokinase regulatory protein (Homo sapiens); experiment: qHTS assay for inhibitors of recombinant human GCK-GKRP interaction: ADP-Glo assay (AID 743206)
Procedure, shortened: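 Pin-transferred compounds meet a 15 nM GST-GCK/15 nM FLAG-GKRP/2 uM S6P mix (dispense concentrations). ATP is then added to 0.4 mM final with 5 mM glucose, and the reaction runs 60 min at room temperature. ADP is quantified luminescently.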

[11] = target: T1, Hexokinase-4 (Homo sapiens) + Glucokinase regulatory protein (Homo sapiens); experiment: qHTS assay for inhibitors of recombinant human GCK-GKRP interaction: HTRF assay (AID 743207)
Procedure, shortened: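 HTRF read-out (ex 320 nm; 615/665 nm emission) after 60 min RT equilibration of 5 nM GST-GCK, 5 nM FLAG-GKRP, 2 uM S6P, compound and anti-FLAG/anti-GST detection antibodies; signal normalized between DMSO wells with and without GCK.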

[12] = qHTS Assay for Identifying Gametocytocidal Compounds (AID 743244); note: potency is the fitted concentration of half-maximal effect;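 for max response: actives lower the fluorescent signal which means gametocytes are killed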; settings: P. falciparum 3D7 stage III-V gametocytes, alamarBlue, 72 h; max response: stronger effect = lower value
Procedure, shortened: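 In this qHTS viability screen, late-stage 3D7 gametocytes are incubated with compound for 72 h, then with alamarBlue for 24 h; reduced resorufin fluorescence marks killing.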

[13] = qHTS assay for cell viability of the p53RE-bla HCT-116 cell line (AID 743292); note: nearly all actives have a fitted effect of over 55% in size
Procedure, shortened: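 Readout: CellTiter-Glo luminescence after 30 min RT. Treatment: compounds in DMSO, 16 h, 37 C. Cells: CellSensor p53RE-bla HCT-116, 4,000/well, preincubated 5 h.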

[14] = qHTS profiling of the MIPE4 collection as inhibitors of Plasmodium falciparum (DD2) proliferation (AID 743345; call rule not given here); settings: P. falciparum Dd2 in erythrocytes, SYBR Green DNA, 72 h; at 28.5 µM (top of the series) unless noted
Procedure, shortened: (§1)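 Parasite DNA was quantified by SYBR Green I fluorescence (ex 485, em 535 nm) after overnight lysis in saponin/Triton buffer at room temperature. Cultures at 0.3% parasitemia and 2.5% hematocrit were first exposed to compound for 72 h at 37 C; signals were normalised to artemisinin (0.29 uM) and vehicle wells.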

[15] = qHTS profiling of the MIPE4 collection as inhibitors of Plasmodium falciparum (DD2) proliferation (Rep 2) (AID 743346; call rule not given here); settings: P. falciparum Dd2 in erythrocytes, SYBR Green DNA, 72 h; at 28.5 µM (top of the series) unless noted
Procedure, shortened: as §1

[16] = qHTS profiling of the MIPE4 collection as inhibitors of Plasmodium falciparum (3D7) proliferation (AID 743344; call rule not given here); settings: P. falciparum 3D7 in erythrocytes, SYBR Green DNA fluorescence, 72 h; at 28.5 µM (top of the series) unless noted
Procedure, shortened: as §1

[17] = qHTS profiling for inhibitors of Plasmodium falciparum (3D7) proliferation (AID 743322);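 note: infected erythrocytes exposed to compound for 72 h before lysis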; settings: P. falciparum 3D7 proliferation, at 28.7 µM (top of the series)
Procedure, shortened: as §1

[18] = qHTS profiling for inhibitors of Plasmodium falciparum (DD2) proliferation (AID 743323; call rule not given here); settings: at 28.7 µM (top of the series), lower = more inhibition
Procedure, shortened: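 Parasite DNA quantified by SYBR Green fluorescence (ex 485, em 535 nm) after saponin/Triton lysis and overnight dark incubation. Cultures: 0.3% parasitemia, 2.5% hematocrit, 72 h, 37 C; data scaled between DMSO and 0.29 uM artemisinin.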

[19] = qHTS profiling for inhibitors of Plasmodium falciparum (HB3) proliferation (AID 743324); settings: Plasmodium falciparum HB3 blood-stage proliferation; at 28.7 µM (top of the series)
Procedure, shortened: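 SYBR Green fluorescence (485 ex/535 em) of lysed cultures, incubated overnight at room temperature in the dark, quantifies parasite DNA. Infected erythrocytes at 0.3% parasitemia and 2.5% hematocrit were exposed 72 h; values normalized to DMSO and 0.29 uM artemisinin controls.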

Row | SMILES | Potency [1] | Potency [2] | outcome [3] | outcome [4] | Potency [5] | outcome [6] | Potency [7] | max response [8] | Potency [9] | Potency [10] | Potency [11] | max response [12] | Potency [13] | parasite growth remaining, % of DMSO control (lower = more inhibition) [14] | parasite growth, % of control (lower = inhibition) [15] | Potency [12] | parasite growth, % of DMSO control [16] | remaining parasite growth % (stronger effect = lower value) [17] [%] | activity, percent of control [18] [%] | remaining proliferation (% of control), lower = more inhibition [19] [%]
1 | CCC1(c2ccccc2)C(=O)NCNC1=O | inactive | inactive | inactive | inactive | inactive | inactive | inactive | 3.8% (inactive) and 3.23% (inactive) | inactive | inactive | inactive | 16.7% (inactive) and 25% (inactive) | inactive | 102% | 107% |  |  |  |  | 
2 | CCCNCC(O)COc1ccccc1C(=O)CCc1ccccc1 (configuration not stated) |  | inactive | inactive | inactive | inactive |  |  |  | inactive | inactive | inactive |  |  | 6.97% | 15.6% | 3.16 µM (active) and 1.78 µM (active) | 5.54% |  |  | 
3 | CC(C)Cc1ccc(C(C)C(=O)O)cc1 (configuration not stated) |  | inactive | inactive | inactive | inactive | inactive |  | 3.8% (inactive) | inactive | inactive | inactive | 19.9% (inactive) and 9.6% (inactive) | inactive | 99.8% [at 9.64 µM] | 162% [at 9.64 µM] |  | 112% [at 9.64 µM] |  |  | 
4 | CN1CCN(CCCN2c3ccccc3Sc3ccc(Cl)cc32)CC1 |  | inactive | inactive | inactive | inactive |  |  |  | inactive | inactive | inactive |  |  | 13% | 28.4% |  | 6.12% |  |  | 
5 | CC(CCc1ccc(O)cc1)NCCc1ccc(O)c(O)c1 (configuration not stated) |  | inactive |  | inactive | inactive |  |  |  | inactive | inactive | inactive | 27.1% (inactive) |  | 64.4% | 62.7% |  |  |  |  | 
6 | Clc1ccccc1C(c1ccccc1)(c1ccccc1)n1ccnc1 |  | inactive | inactive | inactive | inactive |  |  |  | inactive | inactive | inactive |  |  | 6.19% | 11% | 2.51 µM (active) and 2.09 µM (active) |  |  |  | 
7 | COc1cc2nc(N3CCN(C(=O)c4ccco4)CC3)nc(N)c2cc1OC |  | inactive | inactive | inactive | inactive |  |  |  | inactive | inactive | inactive |  |  | 20.6% | 8.89% | 11.2 µM (active) |  |  |  | 
8 | C[C@H]1c2cccc(O)c2C(O)=C2C(=O)[C@]3(O)C(O)=C(C(N)=O)C(=O)[C@@H](N(C)C)[C@@H]3[C@@H](O)[C@@H]21 |  | inactive |  | inactive | inactive |  |  |  | inactive | inactive | inactive | 18.1% (inactive) |  | 28.6% | 14.3% |  | 6.81% | 16.9 | 12.8 | 15.7
